As usually defined, the AC50 is the concentration at which the activity in the assay is half-maximal.

SMILES strings stand for the structures. Active and inactive are the calls of the source. Rule for the calls: active = hit-call score of the fitted dose curve at least 0.9, where 1 is the maximum; inactive = score below 0.9.

What all share (settings): mRNA level, 48 h; actives raise or lower the signal
Read-out in assay [1]: Cyclin Dependent Kinase Inhibitor 1A (CDKN1A), CDKN1A (gene 1026)
Description: LTEA_HepaRG_CDKN1A: Life Technologies and Expression Analysis (LTEA) Assay for Cyclin Dependent Kinase Inhibitor 1A (CDKN1A) using HepaRG (AID 2283450). The method, boiled down: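 Read-out is CDKN1A mRNA by TaqMan qRT-PCR, normalized to three housekeeping genes and fitted in both directions against the DMSO baseline. Human HepaRG cells were treated 48 h with test chemicals up to 100 uM in half-log steps, 0.5% DMSO.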

Read-out in assay [2]: Cyclin D1 (CCND1), CCND1 (gene 595)
Description: LTEA_HepaRG_CCND1: Life Technologies and Expression Analysis (LTEA) Assay for Cyclin D1 (CCND1) using HepaRG (AID 2283451). The method, boiled down:
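HepaRG plated 48 h, medium switched to serum-free induction medium, chemicals added in duplicate (top 100 uM, half-log steps, 0.5% DMSO) for 48 h, cells lysed, RNA measured by TaqMan qRT-PCR.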

Read-out in assay [3]: catalase (CAT), CAT (gene 847)
Description: LTEA_HepaRG_CAT: Life Technologies and Expression Analysis (LTEA) Assay for catalase (CAT) using HepaRG (AID 2283452). The method, boiled down:
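Expression of CAT was quantified by TaqMan qRT-PCR with ACTB/GAPDH/POLR2A normalization after 48 h chemical exposure of HepaRG. Eight-point half-log series, top 100 uM, in 0.5% DMSO; gain or loss fitted against vehicle.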

Read-out in assay [4]: flavin-containing dimethylaniline monooxygenases 3 (FMO3), FMO3 (gene 2328)
Description: LTEA_HepaRG_FMO3: Life Technologies and Expression Analysis (LTEA) Assay for flavin-containing dimethylaniline monooxygenases 3 (FMO3) using HepaRG (AID 2283453).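 For AC50: differentiated human HepaRG liver cells in serum-free induction medium.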 Summed up: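 FMO3 transcript quantified by TaqMan qRT-PCR against three housekeeping genes after 48 h chemical exposure of HepaRG cells. Eight-point half-log series, top 100 uM, 0.5% DMSO vehicle; phenobarbital 1mM induction control; up- or down-regulation fitted.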

Read-out in assay [5]: Cytochrome P450 (CYP1A1), CYP1A1 (gene 1543)
Description: LTEA_HepaRG_CYP1A1: Life Technologies and Expression Analysis (LTEA) Assay for Cytochrome P450 (CYP1A1) using HepaRG (AID 2283454). The method, boiled down: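 HepaRG, 48 h post-plating switched to serum-free induction medium; 8-pt conc-response (top 100 uM, half-log, 0.5% DMSO), duplicates, 48 h. Lysis in RLT, TaqMan qRT-PCR for CYP1A1; gain or loss vs DMSO.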

Read-out in assay [6]: CFLAR gene, CFLAR (gene 8837)
Nature of the assay: LTEA_HepaRG_CFLAR: Life Technologies and Expression Analysis (LTEA) Assay for CFLAR gene using HepaRG (AID 2283455). The method, boiled down:
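Transcript level by qRT-PCR (normalized to ACTB, GAPDH and POLR2A) after 48 h chemical exposure of HepaRG cells, top concentration 100 uM with half-log steps, 0.5% DMSO vehicle, duplicates; fitted bidirectionally against DMSO baseline.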

Read-out in assay [7]: growth arrest and DNA damage 45 (GADD45A), GADD45A (gene 1647)
Nature of the assay: LTEA_HepaRG_GADD45A: Life Technologies and Expression Analysis (LTEA) Assay for growth arrest and DNA damage 45 (GADD45A) using HepaRG (AID 2283458). Summed up:
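Transcript induction or loss, quantified by TaqMan qRT-PCR against three housekeeping genes, is the read-out. HepaRG cells received chemicals for 48 h across eight half-log concentrations from 100 uM in 0.5% DMSO; gain and loss fitted relative to DMSO.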

Read-out in assay [8]: Forkhead box O3 (FOXO3), FOXO3 (gene 2309)
Nature of the assay: LTEA_HepaRG_FOXO3: Life Technologies and Expression Analysis (LTEA) Assay for Forkhead box O3 (FOXO3) using HepaRG (AID 2283459). The method, boiled down:
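FOXO3 transcript measured by qRT-PCR (normalized to ACTB, GAPDH, POLR2A) after 48 h exposure of HepaRG cells in serum-free induction medium. Duplicates, eight half-log concentrations up to 100 uM, 0.5% DMSO; gain or loss fitted against DMSO.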

Read-out in assay [9]: growth arrest and DNA damage 45 (GADD45B), GADD45B (gene 4616)
Nature of the assay: LTEA_HepaRG_GADD45B: Life Technologies and Expression Analysis (LTEA) Assay for growth arrest and DNA damage 45 (GADD45B) using HepaRG (AID 2283461). The method, boiled down: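 HepaRG, ~100,000 cells/well, 48 h plating; serum-free induction medium; cpd 100 uM top, half-log x8, 0.5% DMSO, duplicate, 48 h; lysis in RLT, RNA isolation, qRT-PCR; norm ACTB/GAPDH/POLR2A; bidirectional fit vs DMSO.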

Read-out in assay [10]: ABC Transporter (ABCC3), ABCC3 (gene 8714)
Description: LTEA_HepaRG_ABCC3: Life Technologies and Expression Analysis (LTEA) Assay for ABC Transporter (ABCC3) using HepaRG (AID 2283462). The method, boiled down: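 Human HepaRG, 48 h dosing, 8-pt half-log series from 100 uM, 0.5% DMSO vehicle, duplicates. ABCC3 mRNA by TaqMan qRT-PCR, housekeeping-normalized; bidirectional curve fit vs DMSO.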

Read-out in assay [11]: ABC Transporter (ABCB11), ABCB11 (gene 8647)
Nature of the assay: LTEA_HepaRG_ABCB11: Life Technologies and Expression Analysis (LTEA) Assay for ABC Transporter (ABCB11) using HepaRG (AID 2283463). Summed up:
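ABCB11 transcript levels quantified by TaqMan qRT-PCR against three housekeeping genes after 48 h chemical exposure of HepaRG cultures. Concentrations up to 100 uM in half-log steps, 0.5% DMSO vehicle; both induction and suppression scored.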

Read-out in assay [12]: ABC Transporter (ABCC2), ABCC2 (gene 1244)
Description: LTEA_HepaRG_ABCC2: Life Technologies and Expression Analysis (LTEA) Assay for ABC Transporter (ABCC2) using HepaRG (AID 2283464). The method, boiled down:
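HepaRG, 48 h post-plating; serum-free induction medium; cpd 8-pt, 100 uM top, half-log, 0.5% DMSO, duplicate, 48 h. Readout: ABCC2 mRNA by qRT-PCR, norm. ACTB/GAPDH/POLR2A. Bidirectional fit vs DMSO baseline.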

Read-out in assay [13]: Broad substrate specificity ATP-binding cassette transporter ABCG2 (Homo sapiens) (UniProt Q9UNQ0)
Description: LTEA_HepaRG_ABCG2: Life Technologies and Expression Analysis (LTEA) Assay for ABC Transporter (ABCG2) using HepaRG (AID 2283465). The method, boiled down:
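ABCG2 transcript was quantified by TaqMan qRT-PCR against three housekeeping genes in HepaRG cells. Cells were treated in duplicate for 48 h across an 8-point half-log series up to 100 uM, with 0.5% DMSO vehicle. Gain or loss versus DMSO was fit.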

Read-out in assay [14]: Peroxisomal acyl-coenzyme A oxidase 1 (ACOX1) gene, ACOX1 (gene 51)
Description: LTEA_HepaRG_ACOX1: Life Technologies and Expression Analysis (LTEA) Assay for Peroxisomal acyl-coenzyme A oxidase 1 (ACOX1) gene using HepaRG (AID 2283467). Summed up: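 ACOX1 transcript levels were quantified by TaqMan qRT-PCR against three housekeeping genes after 48 h chemical exposure of differentiated human HepaRG cells. Exposure used eight half-log steps topping at 100 uM, 0.5% DMSO vehicle, in duplicate. Bidirectional curve fits were made relative to DMSO.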

Read-out in assay [15]: Alkaline Phosphatase, Placental (ALPP) gene, ALPP (gene 250)
Description: LTEA_HepaRG_ALPP: Life Technologies and Expression Analysis (LTEA) Assay for Alkaline Phosphatase, Placental (ALPP) gene using HepaRG (AID 2283468). Summed up: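 HepaRG, 48 h plating then 48 h dosing, serum-free induction medium, 0.5% DMSO. 8 conc, half-log, max 100 uM, duplicates. Endpoint: ALPP transcript by qRT-PCR, housekeeping-normalized; gain or loss fitted vs DMSO.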

Read-out in assay [16]: Bcl-2 (BAD) gene, BAD (gene 572)
Nature of the assay: LTEA_HepaRG_BAD: Life Technologies and Expression Analysis (LTEA) Assay for Bcl-2 (BAD) gene using HepaRG (AID 2283469). The method, boiled down: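 Read-out: qRT-PCR of BAD mRNA, normalized to three housekeeping genes. Human HepaRG cultures got 48 h chemical exposure in 0.5% DMSO, duplicate eight-point half-log series topping at 100 uM. Gain or loss of signal fitted versus DMSO vehicle.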

Read-out in assay [17]: Forkhead box O1 (FOXO1), FOXO1 (gene 2308)
Description: LTEA_HepaRG_FOXO1: Life Technologies and Expression Analysis (LTEA) Assay for Forkhead box O1 (FOXO1) using HepaRG (AID 2283456). Summed up:
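FOXO1 transcript quantified by qRT-PCR after 48 h chemical exposure (top 100 uM, half-log steps, 0.5% DMSO) of HepaRG cells, housekeeping-normalized (ACTB/GAPDH/POLR2A). Changes fitted in both directions relative to vehicle.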

Read-out in assay [18]: ABC Transporter (ABCB1), ABCB1 (gene 5243)
Nature of the assay: LTEA_HepaRG_ABCB1: Life Technologies and Expression Analysis (LTEA) Assay for ABC Transporter (ABCB1) using HepaRG (AID 2283460). The method, boiled down: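 ABCB1 transcript level measured by TaqMan qRT-PCR against three housekeeping genes after 48 h chemical exposure of differentiated HepaRG cells. Top concentration 100 uM, half-log steps, eight points, 0.5% DMSO vehicle; bidirectional fit relative to DMSO.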

Read-out in assay [19]: ATP-citrate lyase (ACLY), ACLY (gene 47)
Nature of the assay: LTEA_HepaRG_ACLY: Life Technologies and Expression Analysis (LTEA) Assay for ATP-citrate lyase (ACLY) using HepaRG (AID 2283466). The method, boiled down: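 ACLY mRNA quantified by qRT-PCR on Fluidigm arrays against three housekeeping genes, after 48 h chemical treatment of HepaRG cells (top concentration 100 uM, half-log steps, 0.5% DMSO vehicle). Up- or down-regulation fitted relative to DMSO.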

Chain of Broad substrate specificity ATP-binding cassette transporter ABCG2 (Homo sapiens) (Q9UNQ0 whole entry, looked up): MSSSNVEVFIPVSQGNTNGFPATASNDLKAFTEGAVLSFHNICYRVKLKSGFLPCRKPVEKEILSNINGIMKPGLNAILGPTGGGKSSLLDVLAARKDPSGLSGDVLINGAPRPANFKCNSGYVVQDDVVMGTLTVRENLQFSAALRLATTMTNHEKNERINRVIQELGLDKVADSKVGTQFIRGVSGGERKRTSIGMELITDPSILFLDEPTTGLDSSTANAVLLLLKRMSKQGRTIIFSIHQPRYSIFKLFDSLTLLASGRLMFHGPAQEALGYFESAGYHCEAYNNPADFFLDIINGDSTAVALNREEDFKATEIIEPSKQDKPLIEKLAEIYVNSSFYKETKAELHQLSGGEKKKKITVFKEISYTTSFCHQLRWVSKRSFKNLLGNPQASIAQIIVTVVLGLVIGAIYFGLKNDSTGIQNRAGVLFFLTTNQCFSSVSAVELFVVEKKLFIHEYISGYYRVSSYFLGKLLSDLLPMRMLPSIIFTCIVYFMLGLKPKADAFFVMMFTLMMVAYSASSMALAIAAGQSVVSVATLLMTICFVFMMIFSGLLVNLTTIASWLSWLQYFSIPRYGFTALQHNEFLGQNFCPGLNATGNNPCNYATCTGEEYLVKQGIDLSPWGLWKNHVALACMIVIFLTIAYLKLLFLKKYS

Consider `CCCCOCN(C(=O)CCl)c1c(CC)cccc1CC`, for which the outcome in assay [1], in [2], in assay [3], in assay [4], in assay [6] and in assay [7] was inactive. In addition, the outcome in assay [8], in assay [9], in assay [10], in assay [11], in assay [12] and in assay [13] was inactive. For the same compound, the outcome in assay [14], in assay [15] and in assay [16] was inactive. Further, in [5], the half-maximal activity concentration (AC50) was 74 µM (active).

For `COCC(C)N(C(=O)CCl)c1c(C)csc1C` (stereo unspecified), the compound was called inactive in assay [1], in [2], in [3], in assay [4], in [6] and in assay [17]. In addition, the result in assay [7], in assay [10], in assay [13], in assay [14], in assay [15] and in assay [16] was inactive. The AC50 in [5] is 50 µM (active); in [9], 74.1 µM (active); in assay [11], 50 µM (active); in assay [12], 32.6 µM (active).

For the compound `CCCN(CC)CC1COC2(CCC(C(C)(C)C)CC2)O1` (stereo unspecified), the call in assay [1], in assay [2], in assay [4], in [6], in [17] and in assay [7] was inactive. The result in assay [8], in assay [18], in assay [10], in assay [11], in [12] and in [13] was inactive. Also, the compound was called inactive in assay [19], in assay [14], in assay [15] and in [16]. For the same compound, the AC50 in assay [5] was 50 µM (active).

For `Clc1cccc(C(Cl)(Cl)Cl)n1`, the call in assay [1], in assay [2], in assay [4], in assay [5], in [6] and in assay [17] was inactive. The compound was classed as inactive in assay [8], in assay [10], in assay [11], in assay [12], in assay [13] and in assay [19]. Moreover, the result in [14], in [15] and in assay [16] was inactive. Besides, the AC50 in assay [7] was 89.4 µM (active).

With `CCOP(=S)(OCC)Oc1nc(Cl)n(C(C)C)n1`, the compound was classed as inactive in [2], in assay [3], in [6], in [17], in [7] and in assay [8]. In addition, the compound was classed as inactive in assay [18], in assay [12], in assay [13], in [15] and in [16]. Besides, the AC50 in assay [4] is 24.7 µM (active); in assay [5], 9.25 µM (active); in assay [10], 50 µM (active); in assay [11], 1.64 µM (active); in assay [19], 33.5 µM (active); in [14], 9.48 µM (active).

On to `Cc1cc(C)nc(Nc2ccccc2)n1`, for which the compound was called inactive in assay [1], in assay [2], in assay [3], in [4], in assay [6] and in [7]. Moreover, the call in [8], in [18], in assay [9], in [10], in [11] and in [12] was inactive. The outcome in assay [13], in assay [19], in [14], in assay [15] and in assay [16] was inactive. Moreover, in assay [5], the AC50 is 1.2 µM (active).

Regarding `CCSC(=O)N1CCCCCC1`, the result in [1], in [2], in assay [4], in assay [5], in [6] and in assay [17] was inactive. Also, the compound was called inactive in assay [7], in assay [8], in assay [18], in assay [10], in assay [11] and in assay [12]. Moreover, the compound was called inactive in assay [13], in assay [14], in [15] and in [16].

The values above are taken from PubChem BioAssay (EPA / NIEHS).
